This is an account of results in the supplement of paper PMC9262897, “Low-cost anti-mycobacterial drug discovery using engineered E. coli” (Nature Communications, 2022).

SMILES strings stand for the structures. Where a name gives a salt, the structure may show the parent alone. ± gives the standard deviation of the averaged measurements.

For this assay, the system named is E. coli TESEC Mtb Alr. As to the kind of experiment: growth (OD600 after 10 h); higher = more growth (less inhibition). To be noted: arabinose 10000000 nM; compound 0.1 mM; raw OD600 reference: median of DMSO wells […], cell-free background 0.052. How it is done:
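TESEC Mtb Alr E. coli (ΔaraC ΔtolC ΔentC Δalr ΔdadX, arabinose-inducible Mtb Alr) or the Alr+ wild-type control strain, grown in defined M9-fructose medium without D-alanine in 96-well plates with Prestwick library compounds at 0.1 mM and 1% DMSO. Low Alr induction is 0.1 µM arabinose and high induction is 10 mM arabinose.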
For the compound `CC(=O)Oc1cccc2c1C(=O)c1c(OC(C)=O)cc(C(=O)O)cc1C2=O` [Diacerein], the growth worked out at 0.0619 ± 0.0035.
`COc1ccc(-c2cc(=S)ss2)cc1` [Anethole-trithione] showed a growth of 0.369 ± 0.019.
In the case of `O=C(O)Cc1ccccc1Nc1c(Cl)cccc1Cl` [Diclofenac sodium], the growth amounted to 0.214 ± 0.015.
`CCN1CCC[C@H]1CNC(=O)c1c(O)c(Cl)cc(Cl)c1OC` [Raclopride] registered a growth of 0.175 ± 0.027.
In turn, `COc1ccc(C[C@@H]2c3cc(OC)c(OC)cc3CC[N@+]2(C)CCC(=O)OCCCCCOC(=O)CC[N@@+]2(C)CCc3cc(OC)c(OC)cc3[C@H]2Cc2ccc(OC)c(OC)c2)cc1OC` [Cisatracurium besylate] had a growth of 0.304 ± 0.0097.
The figure for `CN(C)CCOC(=O)C(c1ccccc1)C1(O)CCCC1` (stereo not given) [Cyclopentolate hydrochloride] is 0.316 ± 0.018; for `CCCCOc1ccc(C(=O)CCN2CCCCC2)cc1` [Dyclonine hydrochloride] it is 0.355 ± 0.033.
Compound `CC[C@H]1OC(=O)[C@H](C)[C@@H](O[C@H]2C[C@@](C)(OC)[C@@H](O)[C@H](C)O2)[C@H](C)[C@@H](O[C@@H]2O[C@H](C)C[C@H](N(C)C)[C@H]2O)[C@](C)(O)C[C@@H](C)/C(=N\OCOCCOC)[C@H](C)[C@@H](O)[C@]1(C)O` [Roxithromycin] showed a growth of 0.0513 ± 0.00036.
Compound `CCOC(=O)O[C@]1(C(=O)OCCl)CC[C@H]2[C@@H]3CCC4=CC(=O)C=C[C@]4(C)[C@H]3[C@@H](O)C[C@@]21C` [Loteprednol etabonate] yielded a growth of 0.219 ± 0.024.
`c1ccc2c(CC3=NCCN3)cccc2c1` [Naphazoline hydrochloride]: the growth came out at 0.323 ± 0.018.
